Test results taken from ChEMBL document CHEMBL4513216, “Probing the Open Global Health Chemical Diversity Library for Multistage-Active Starting Points for Next-Generation Antimalarials” (ACS Infect Dis, 2020).
Screen size: about 69,000 compounds; about 8,600 (12%) showed an effect of 50% or more. Many of the other results were omitted from the sample, so strong results are more common in it than they were.

test system: Plasmodium berghei; experiment: Screen against P. berghei liver stage (PbLuc), transformed with Luciferase, at 10uM; format: functional, HepG2; details: tested at 10 uM

Compared with CNC(=O)[C@@H](c1ccccc1)N1CCC[C@H]1C(=O)NCc1cccnc1, Cc1cccc(NC(=O)[C@@H]2CCCN2CC(=O)Nc2ccccc2)n1 is higher in INHIBITION: -1.12% for the first, 76.5% for the second.

Going from CCS(=O)(=O)N1CCCC2(COCCN(c3nnc(C)o3)C2)C1 (centres undefined) to CC(C)Cc1noc(CN2CCN(S(C)(=O)=O)CC2)n1, the INHIBITION rises from 29.8% to 32.78%.

First: Cc1noc(C)c1CN1CCN(Cc2nc(C3CC3)no2)CC1
Second: Cc1noc(C)c1CN1CCN(C(C)c2nc(C3CC3)no2)CC1 (centres undefined)
The INHIBITION of the first is higher: 72.2% for the first, 59% for the second.

Compared with Cc1nc(CN2CCN(C(C)c3nc(C4CC4)no3)CC2)oc1C (centres undefined), Cc1cnc(CN2CCN(C(C)c3nc(C4CC4)no3)CC2)cn1 (centres undefined) is higher in INHIBITION: 4.75% for the first, 24.7% for the second.

First: Cc1noc(C)c1CN1CCCC(c2noc(C3CC3)n2)C1 (centres undefined)
Second: Cc1noc(C)c1Cc1nc(C2CC2)no1
The INHIBITION of the first is lower: -12.2% for the first, 14.6% for the second.

Compared with CCCN(Cc1nc(-c2ccc(F)c(OC)c2)oc1C)CC1CCCO1 (centres undefined), Cc1cccc(-c2ccc(C(=O)NCC3CCCO3)c(=O)[nH]2)c1 (centres undefined) is lower in INHIBITION: -12.1% for the first, -29.1% for the second.

Going from Cc1cc(C)n(CC2CCCN2C(=O)c2cccnc2N(C)C)n1 (centres undefined) to COc1ncccc1C(=O)N1CCCC1c1c(C)nn(C)c1Cl (centres undefined), the INHIBITION falls from 21% to -23.9%.

Going from Cc1ccc(CN(C(=O)NC2CCS(=O)(=O)C2)C2CC2)o1 (centres undefined) to CCn1cc2[nH]c(OC)c(CNC(=O)C3CCS(=O)(=O)CC3)cc-2c1=O, the INHIBITION falls from 2.79% to -21.8%.

First: Cc1ccccc1OCCN1CCCC(c2cc(C(N)=O)[nH]n2)C1 (centres undefined)
Second: Cc1ccccc1OCCN1CCCC1CS(N)(=O)=O (centres undefined)
The INHIBITION of the first is higher: 23.5% for the first, -55.2% for the second.

First: Cn1cc(CN(C/C=C/c2ccccc2)C2CC2)cn1
Second: CN(Cc1cnn(C)c1)C(=O)c1ccc(=O)n(Cc2ccccc2)n1
The INHIBITION of the first is lower: -59.5% for the first, 0.164% for the second.

Going from O=C1CCCN1C1CCCN(CCn2cc(Cl)cn2)C1 (centres undefined) to CC(C1CCN(Cc2cnn(C)c2C2CC2)CC1)N1CCCC1 (centres undefined), the INHIBITION rises from -63.5% to 40.9%.

Going from CN(Cc1ccco1)[C@@H]1CN(Cc2nccs2)C[C@@H]2CCCO[C@@H]21 to Cc1ccc(CN2C[C@H]3OC(=O)N(Cc4ccccn4)[C@H]3C2)o1, the INHIBITION falls from 44.3% to 22.9%.

First: CC(C1CCN(Cc2cnn(C)c2C2CC2)CC1)N(C)C (centres undefined)
Second: CC(C1CCN(Cc2cnn(C)c2C2CC2)CC1)N1CCN(C)CC1 (centres undefined)
The INHIBITION of the first is higher: 50.7% for the first, 29% for the second.

Compared with O=C(NCC1CCOC1)c1ccc(-c2ccccc2)[nH]c1=O (centres undefined), Cc1cccc(NC(=O)[C@@H]2CCCN2Cc2ccccc2C#N)n1 is higher in INHIBITION: -26.6% for the first, 0.342% for the second.

Going from Cc1ccc(CN2CCCC3(CCCC(=O)N3)C2)s1 (centres undefined) to Cc1ccc(CN2CCc3ncnc(C4CC4)c3CC2)s1, the INHIBITION rises from 21.1% to 34.8%.

Going from NS(=O)(=O)CC1CCCN1CCOc1ccccc1F (centres undefined) to CCOCCN1CCCC1CS(N)(=O)=O (centres undefined), the INHIBITION rises from 37.9% to 61.5%.

First: COCc1ccc(C(=O)N2CCN(CC(C)O)CC2)cc1 (centres undefined)
Second: CC(O)CN1CCN(C(=O)c2ccn(-c3ccc(F)cc3)n2)CC1 (centres undefined)
The INHIBITION of the first is lower: -7.81% for the first, -7.35% for the second.

Going from CC(C)CN(Cc1ccc(-n2cncn2)cc1)Cc1ccccn1 to CCOc1c(F)cccc1C(=O)N(C)CCc1ccccn1, the INHIBITION falls from 34.9% to 24.7%.

Compared with Cc1cc(CN(C)c2nc(-c3ccco3)nc3c2CCN(C)CC3)on1, Cc1noc(CN(C)c2nc(-c3ccco3)nc3c2CCN(C)CC3)n1 is lower in INHIBITION: 30% for the first, 28.8% for the second.

NCC1CN(c2nc(-c3cccnc3)nc3c2CCNCC3)CCO1 (centres undefined) and CN(CC1CCCO1)c1nc(-c2cccnc2)nc2c1CCNCC2 (centres undefined) are the same in INHIBITION: 7.43% for the first, 7.43% for the second.

Compared with CN(CC1CCCCO1)c1nc(-c2cccnc2)nc2c1CCNC2 (centres undefined), CN(CC(O)CO)c1nc(-c2cccnc2)nc2c1CCNC2 (centres undefined) is lower in INHIBITION: 72.3% for the first, 26.1% for the second.

Going from Cc1nonc1CN(C)c1nc(-c2cccnc2)nc2c1CCNC2 to Cc1nccn1CCN(C)c1nc(-c2cccnc2)nc2c1CCNC2, the INHIBITION falls from 81.1% to -1.25%.

Compared with Cc1nonc1CN(C)c1nc(-c2ccco2)nc2c1CCN(C)CC2, Cc1ccc(-c2cnnc(N3CCCC3c3nonc3C)n2)o1 (centres undefined) is lower in INHIBITION: 75.4% for the first, 5.67% for the second.

Going from CNC(=O)N1CCC2(CC1)c1ncc(C)n1CCN2C to CCC[C@@H]1CN(c2cncc(C(=O)N3CCOCC3)n2)C[C@H]1N(C)C, the INHIBITION falls from 48.4% to -31.7%.

Compared with CN1C[C@H](c2ccccc2)[C@H]2CN(C(=O)Cc3cccc(O)c3)CC[C@H]21, O=C(Cc1ccc2c(c1)CCO2)N1CCN(c2ccccn2)CC1 is lower in INHIBITION: 43.7% for the first, -13.5% for the second.

Going from O[C@@]1(CNCC2(Cn3ccnc3)CC2)CCCN2CCCC[C@@H]21 to Cc1cccc(NC(=O)[C@@H]2CCCN2CC(=O)N2CCCCCC2)n1, the INHIBITION rises from -6.39% to -3.83%.

First: Cc1nnc(CNCC2(O)CCCN(Cc3ccc(F)c(F)c3)C2=O)[nH]1 (centres undefined)
Second: CCOCc1cc(CN2CCn3c(CO)nnc3C2)ccc1OC
The INHIBITION of the first is higher: -1.33% for the first, -38.2% for the second.

Compared with CC(C)Cc1nc(CN2CCN(CC(O)c3ccccc3)CC2)no1 (centres undefined), CC(C)Cc1noc(CN2CCCN(C(=O)c3ccccc3Cl)CC2)n1 is higher in INHIBITION: 23.5% for the first, 37.2% for the second.

Going from Cc1ccc(C)c(CN(C)Cc2nnc3ccccn23)c1 to Cc1ccc(C)c(C(O)CN(C)Cc2nnc3ccccn23)c1 (centres undefined), the INHIBITION rises from 9.45% to 23.3%.

First: CCC(O)CN(C)Cc1nnc2ccccn12 (centres undefined)
Second: CN(Cc1nnc2ccccn12)C(=O)CCNC(=O)C(C)(C)C
The INHIBITION of the first is higher: 61.8% for the first, 8.77% for the second.

Going from Cn1cccc1CNC(=O)CCCc1nnc2ccccn12 to O=C(CCC1CCCC1)NCc1nnc2ccccn12, the INHIBITION rises from -23.7% to 76.4%.

First: O=C(CCC1CCCCC1)NCc1nnc2ccccn12
Second: CN(Cc1nnc2ccccn12)C(=O)CCC1CCCC1
The INHIBITION of the first is lower: -18.7% for the first, 54.7% for the second.

Compared with CN(Cc1nnc2ccccn12)C(=O)CC1CCCCC1, CC1=Nc2c(c(=O)[nH]n2C2CCCCC2)C(c2cccnc2)S1 (centres undefined) is higher in INHIBITION: 10.7% for the first, 14.2% for the second.

Going from Cc1cc(C2CCCN(S(=O)(=O)c3cn(C)cn3)C2)ccn1 (centres undefined) to Cn1cc(NC(=O)N2CCCC2c2cccnc2)ccc1=O (centres undefined), the INHIBITION falls from 12.8% to -72.2%.

Compared with Cc1cnn(CC2CCCN2C(=O)c2c(F)cccc2Cl)c1 (centres undefined), Cc1cccc(-c2noc(CN3CCCCC3Cn3cncn3)n2)c1 (centres undefined) is higher in INHIBITION: -59.4% for the first, 9.14% for the second.

First: Cc1cc(-c2ccc(=O)n(CCNC(=O)C3CC3)n2)c(C)o1
Second: Cc1nc(CNC(=O)N(CCCO)C2CCc3ccccc32)oc1C (centres undefined)
The INHIBITION of the first is lower: -21.2% for the first, 21.6% for the second.

Compared with CC(C)C(C)NC(=O)c1cc(Br)c2c(c1)OCCO2 (centres undefined), CCN(CC)C(CNC(=O)c1c(C)noc1C(C)C)c1ccsc1 (centres undefined) is higher in INHIBITION: 23.5% for the first, 33.7% for the second.

Compared with Cc1ccc(F)c(NS(=O)(=O)c2cc(C(=O)O)oc2C)c1, Cc1cccc(C(=O)N2CCCCC2c2[nH]ncc2S(C)(=O)=O)c1 (centres undefined) is lower in INHIBITION: 12.7% for the first, 4.08% for the second.

Going from COc1cccc2cc(CNC(=O)N3CCC(N4CCCC4)C3)oc12 (centres undefined) to COc1cccc2cc(CNC(=O)N3CCCC(O)C3)oc12 (centres undefined), the INHIBITION falls from 54.4% to 42.7%.

Going from COc1cccc2cc(CNC(=O)N3CCC(C(N)=O)CC3)oc12 to COc1cccc2[nH]c(C(=O)N3CCNCC3C(N)=O)cc12 (centres undefined), the INHIBITION rises from -36.1% to 12.285%.

Going from CC(C)Cc1noc(CN2CCN(C(=O)c3cccc(F)c3)CC2)n1 to CC(C)Cc1noc(CN2CCCN(C(=O)c3cccc(Cl)c3)CC2)n1, the INHIBITION rises from -29.9% to 68.3%.

First: CC(C)Cc1noc(CN2CCN(CCOc3ccc(Cl)cc3)CC2)n1
Second: CCOCCN1CCN(Cc2nc(CC(C)C)no2)CC1
The INHIBITION of the first is higher: 79.9% for the first, 53.575% for the second.

First: CCN1CCN(Cc2nc(CC(C)C)no2)CC1
Second: CC(C)Cc1noc(CN2CCN(CCO)CC2)n1
The INHIBITION of the first is lower: 16.45% for the first, 48.9% for the second.

Compared with CCOCCN1CCN(Cc2nc(C3CC3)no2)CC1CC (centres undefined), CCOCCN1CCN(Cc2nc(C)no2)CC1CC (centres undefined) is higher in INHIBITION: 38.7% for the first, 54.4% for the second.

First: CC(C)Cc1noc(CN2CCN(c3nccs3)CC2)n1
Second: CCN1CCN(Cc2nc(C)no2)CC1
The INHIBITION of the first is lower: -22.6% for the first, 0.818% for the second.

Compared with CN(C)C(=O)CN1C(=O)CO[C@@H]2CN(c3ccccn3)C[C@H]21, O=C1O[C@@H]2CN(Cc3cc4ccccc4o3)C[C@@H]2N1Cc1ccccn1 is higher in INHIBITION: 21.7% for the first, 55% for the second.

Compared with O=C(NC1CCCC1)c1ccc(C2CCCNC2)nc1 (centres undefined), CN1C(=O)CCc2cc(NC(=O)C3CC(=O)N(CC4CC4)C3)ccc21 (centres undefined) is higher in INHIBITION: -17.7% for the first, -5.57% for the second.

Compared with CC(=O)NCCc1cc2nc(-c3ccncc3)ccn2n1, O=C(CCc1ccc(-n2cnnn2)cc1)Nc1nncs1 is higher in INHIBITION: 14.105% for the first, 40.6% for the second.

Compared with Cc1noc(C)c1CN1CCc2cnn(C)c2C1COCC1CC1 (centres undefined), CCOCCN1CCN(Cc2nnc(C3CC3)o2)CC1C (centres undefined) is higher in INHIBITION: 23.3% for the first, 74.2% for the second.

Compared with CCOCCN1CCN(Cc2nnc(C3CC3)o2)CC1, CCOCCN1CCN(Cc2nnc(C3CC3)o2)CC1CC (centres undefined) is lower in INHIBITION: 12.6% for the first, 0% for the second.

First: N#CCCn1nc(C(F)(F)F)c2c1CCC2
Second: N#CCCn1nc(C(F)(F)F)c2c1CCCC2
The INHIBITION of the first is higher: 57.5% for the first, 42.6% for the second.

Going from NCCCn1nc(C(F)(F)F)c2c1CCC2 to O=C1O[C@@H]2CN(Cc3cc4ccccc4s3)C[C@@H]2N1Cc1ccccn1, the INHIBITION rises from 27.8% to 36.5%.

Compared with Cc1nccn1C1CCCN(C(=O)c2cccc(-n3cccc3)c2)C1 (centres undefined), O=S(=O)(NCc1ccc(S(=O)(=O)N2CCCC2)s1)c1cc(Cl)cc(Cl)c1 is lower in INHIBITION: 43.2% for the first, 40.6% for the second.

Compared with CC(C)C1SCC(=O)Nc2c1cnn2-c1ccc(F)cc1 (centres undefined), CC(C)C1SCC(=O)Nc2c1cnn2-c1ccc(Cl)cc1 (centres undefined) is higher in INHIBITION: 8.99% for the first, 78% for the second.

Work on COc1ccc(-n2ncc3c2NC(=O)CSC3C(C)C)cc1 (centres undefined) yielded an INHIBITION of 5.51%.
